Data published in the supplement of paper PMC9694430.

Experiments:
Assay in all cases: thermal shift delta Tm vs DMSO control; higher = stronger stabilization (binding)
Details in all cases: 12.5 µM; protein concentration 2 µM
LOC_OS04G57630-cb004 = test system: LOC_OS04G57630-cb004
Procedure, shortened: (§1)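 Compounds dissolved in DMSO were added to purified rice kinase domain constructs, which had been expressed in E. coli, for differential scanning fluorimetry. Each well held 19.5 μl of 2 μM kinase in 100 mM potassium phosphate pH 7.5, 150 mM NaCl, 10% glycerol and 5 × SYPRO Orange. Fluorescence was followed from 25°C to 95°C at a rate of 0.05°C/s. Shifts in Boltzmann-fitted melting temperature are triplicate means relative to DMSO-only protein.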

LOC_OS05G07850-cb002 = test system: LOC_OS05G07850-cb002
Procedure, shortened: as §1

LOC_OS05G16824-cb004 = test system: LOC_OS05G16824-cb004
Procedure, shortened: as §1

LOC_OS05G28520-cb001 = test system: LOC_OS05G28520-cb001
Procedure, shortened: as §1

LOC_OS05G30820-cb001 = test system: LOC_OS05G30820-cb001
Procedure, shortened: as §1

LOC_OS05G43570-cb004 = test system: LOC_OS05G43570-cb004
Procedure, shortened: as §1

LOC_OS06G16330-cb003 = test system: LOC_OS06G16330-cb003
Chain of LOC_OS06G16330-cb003 (as listed by the source): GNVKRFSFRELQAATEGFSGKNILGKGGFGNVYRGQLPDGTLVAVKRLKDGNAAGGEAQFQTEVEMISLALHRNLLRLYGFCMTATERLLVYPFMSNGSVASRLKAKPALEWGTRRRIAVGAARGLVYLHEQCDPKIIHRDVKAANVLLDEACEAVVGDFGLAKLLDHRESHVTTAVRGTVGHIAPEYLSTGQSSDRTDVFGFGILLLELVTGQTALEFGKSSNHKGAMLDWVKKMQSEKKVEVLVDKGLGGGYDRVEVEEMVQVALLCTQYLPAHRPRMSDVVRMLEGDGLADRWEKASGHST
Procedure, shortened: as §1

LOC_OS06G22820-cb001 = test system: T1, LOC_OS06G22820-cb001
T1 sequence (whole entry): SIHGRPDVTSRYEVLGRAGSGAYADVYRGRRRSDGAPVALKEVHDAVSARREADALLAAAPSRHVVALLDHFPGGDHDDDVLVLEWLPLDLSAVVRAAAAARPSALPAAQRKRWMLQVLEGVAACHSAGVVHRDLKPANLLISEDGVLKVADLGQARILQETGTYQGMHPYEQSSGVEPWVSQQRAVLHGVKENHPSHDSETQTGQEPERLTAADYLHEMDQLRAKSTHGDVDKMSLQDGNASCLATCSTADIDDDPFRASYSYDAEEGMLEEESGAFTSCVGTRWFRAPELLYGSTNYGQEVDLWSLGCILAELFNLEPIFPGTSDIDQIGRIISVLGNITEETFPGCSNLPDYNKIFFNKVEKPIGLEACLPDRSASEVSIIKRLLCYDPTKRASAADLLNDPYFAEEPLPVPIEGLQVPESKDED
Procedure, shortened: as §1

LOC_OS07G06570-cb004 = test system: LOC_OS07G06570-cb004
Procedure, shortened: as §1

LOC_OS07G07230-cb001 = test system: LOC_OS07G07230-cb001
Procedure, shortened: as §1

Structure (SMILES)	thermal shift delta Tm (LOC_OS04G57630-cb004) [°C]	thermal shift delta Tm (LOC_OS05G07850-cb002) [°C]	thermal shift delta Tm (LOC_OS05G16824-cb004) [°C]	thermal shift delta Tm (LOC_OS05G28520-cb001) [°C]	thermal shift delta Tm (LOC_OS05G30820-cb001) [°C]	thermal shift delta Tm (LOC_OS05G43570-cb004) [°C]	thermal shift delta Tm (LOC_OS06G16330-cb003) [°C]	thermal shift delta Tm (LOC_OS06G22820-cb001) [°C]	thermal shift delta Tm (LOC_OS07G06570-cb004) [°C]	thermal shift delta Tm (LOC_OS07G07230-cb001) [°C]
CC(C)S(=O)(=O)c1ccc2nccc(Nc3ccc4scnc4c3)c2c1	2.51	3.36	4.91	0.25	-0.04	0.38	2.09	0.32	1.62	0.17
CO[C@@H](C(=O)N1Cc2[nH]nc(NC(=O)c3ccc(N4CCN(C)CC4)cc3)c2C1)c1ccccc1	2.02	6.58	5.14	0.31	0.48	0.25	7.87	2.69	0.66	0
Cc1cc(N2CCOCC2)cc2[nH]c(-c3c(NC[C@@H](O)c4cccc(Cl)c4)cc[nH]c3=O)nc12	-0.02	9.39	5.37	1.06	0.82	0.65	4.87	0.56	-0.16	0.74
COc1ccc(F)c(F)c1C(=O)c1cnc(NC2CCN(S(C)(=O)=O)CC2)nc1N	0.37	3.17	-1.46	0.04	0.47	0.11	1.56	0.23	0.61	0.3
CC(C)CC(=O)Nc1n[nH]c2c1CN(C(=O)C1CCN(C)CC1)C2(C)C	0.48	0.58	0.18	0.19	0.53	0.86	-0.05	3.38	0.44	0.05
Cc1ccc(NC(=O)c2ccc(CN3CC[C@H](N(C)C)C3)c(C(F)(F)F)c2)cc1Nc1nccc(-c2cncnc2)n1 [Bafetinib (INNO-406)]	0.08	0.37	-2.81	1.08	0.77	0.5	-0.31	0.4	1.66	0.62
CC1Oc2cc(cnc2N)-c2c(nn(C)c2C#N)CN(C)C(=O)c2ccc(F)cc21 (stereo not given)	0.38	2.16	-1.64	0.23	0.66	0.83	10.9	0.16	0.86	0.75
CSc1cccc(Nc2ncc3cc(-c4c(Cl)cccc4Cl)c(=O)n(C)c3n2)c1	0.15	5.12	1.03	0.64	0.34	0.27	0.34	0.59	0.45	0.66
COc1cccc(-c2cc(=O)c3ccccc3o2)c1N	-0.72	0.19	-2.84	0.24	0.41	0.15	-0.2	0.44	0.29	0.35
COc1ccc(Oc2cc(NCCC(F)(F)F)c3ncc(-c4ccc(C(=O)NC5CC5)c(C)c4)n3n2)c(F)c1F	0.38	2.11	-2.18	1.04	0.67	0.63	0.09	0.73	-0.39	1.65
O=C(Nc1cccnc1)c1cc(-c2ccnc(F)c2)ccc1OCc1ccccc1	0.47	4.72	1.19	0.34	0.36	-0.18	-0.02	0.4	0.99	0.03
C[C@@]1(C(=O)Nc2ccc(F)nc2)CCCN1c1nc(Nc2cc(C3CC3)n[nH]2)c2cccn2n1	0.45	6.93	7.72	1.51	0.52	0.32	7.13	-0.88	1.23	0.05
O=C1NC(=O)C(c2ccccc2[N+](=O)[O-])=C1Nc1ccc(O)c(Cl)c1	-0.28	4.16	-13.3	1.12	0.7	0.82	-0.2	0.75	2.88	0.07
Cn1cnc2c(F)c(Nc3ccc(Br)cc3F)c(C(=O)NOCCO)cc21	0.45	1.86	-1.71	0.55	0.44	0.51	-0.03	0.61	1.32	-0.18
CS(=O)(=O)CCNCc1ccc(-c2ccc3ncnc(Nc4ccc(OCc5cccc(F)c5)c(Cl)c4)c3c2)o1 [Lapatinib]	0.95	5.03	-0.92	0.22	0.61	1.4	0.59	1.74	2.3	-0.12
O=C1c2c(O)cc(O)cc2OC(c2ccc(O)c(O)c2)C1O (stereo not given) [Taxifolin (Dihydroquercetin)]	0.11	3.32	-0.02	0.61	0.75	-0.08	-0.04	0.59	0.96	0.52
C=CC(=O)N1CC[C@@H](Oc2nc(Nc3ccc(N4CCC(N5CCN(C)CC5)CC4)cc3)c(C(N)=O)nc2CC)C1 [Naquotinib(ASP8273)]	3.28	13.1	11.6	1.04	0.55	0.27	10	0.25	1.6	0.69
CC(C)c1cnn2c(NCc3ccccc3-n3cccn3)nc(OC3CCCNC3)nc12 (stereo not given)	0.19	0.48	1.46	0.66	0.31	0.57	0.17	1.22	0.4	-0.33
CC(C)(C)S(=O)(=O)c1ccc2nccc(Nc3n[nH]c4ccc(F)cc34)c2c1	0.34	2.55	-0.25	-0.33	0.52	0.22	0.6	0.36	0.6	0.92
